# IMPase Li inh – membrane-permeable IMPase blocker, potentiated with lithium; CHO-M1 cells, IP1 TR-FRET (IP-One), carbachol + lithium; 0.35% of 210,000 active; Potency, µM (titrated, usually from 59.4 µM), without a hit: at the top dose activity, negative = IMPase inhibition, hits mostly inhibitors; AID 1457;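 further: IP1 builds up when IMPase is blocked and the TR-FRET signal falls; potency means the concentration at half of the fitted maximal effect; plate controls were basal vehicle for no effect and high inhibitor control for full effect; nearly all actives have a fitted effect of over 50% in size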
#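 Lithium-sensitised IP1 accumulation assay; M1-expressing CHO cells treated 30 min at 37C with compound. Competitive antibody detection by time-resolved FRET followed a 10 min room-temperature lysis step.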
# ALDH1A1 block – ALDH1A1 (human) enzyme inhibition. AID 1030. P00352. Purified ALDH1A1, NADH fluorescence, propionaldehyde substrate. 7.3% of 220,000 active. Potency, µM (series often up to 75.3 µM), for the others: at the highest dose activity, negative = inhibition, actives largely listed as inhibitors; active means well fitted inhibition curve with a large enough effect, not every such curve was filed as active; inconclusive means small, poorly fitted or top-dose-only effect, or another doubt; inactive means no such curve, though single readings can be large or run the other way;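 further: potency means the concentration at half of the fitted maximal effect; plate controls were no enzyme wells and a reference inhibitor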
# Target sequence (P00352 whole entry, looked up): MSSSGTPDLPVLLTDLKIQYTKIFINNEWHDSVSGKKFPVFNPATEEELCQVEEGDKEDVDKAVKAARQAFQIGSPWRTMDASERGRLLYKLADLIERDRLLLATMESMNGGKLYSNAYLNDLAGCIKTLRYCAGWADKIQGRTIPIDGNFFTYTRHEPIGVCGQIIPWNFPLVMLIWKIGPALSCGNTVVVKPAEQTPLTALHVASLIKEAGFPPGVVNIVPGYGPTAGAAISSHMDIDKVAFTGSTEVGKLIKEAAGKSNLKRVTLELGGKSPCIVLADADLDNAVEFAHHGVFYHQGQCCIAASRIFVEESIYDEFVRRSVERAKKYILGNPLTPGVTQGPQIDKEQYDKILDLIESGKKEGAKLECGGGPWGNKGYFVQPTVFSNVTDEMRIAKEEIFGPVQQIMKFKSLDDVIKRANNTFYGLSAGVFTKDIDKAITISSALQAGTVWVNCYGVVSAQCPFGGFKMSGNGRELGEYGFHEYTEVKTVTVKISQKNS
# HttQ103 aggreg – inhibitors of mutant huntingtin aggregate formation in PC12 cells | 1.1% of 220,000 active | AID 1688 | PC12 HttQ103-GFP aggregates, Acumen cytometry, 40 h | Potency, µM (highest dose often 46.1 µM), inactives show at the highest dose activity change, negative = inhibition, usual class: inhibitors; further: potency means the concentration at half of the fitted maximal effect; on the % scale 0 is the no-effect control and ±100 the full control effect; nearly all actives have a fitted effect of over 60% in size
#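 Steps: seed 1500 PC12 HTTQ103-GFP cells/well; add tebufenozide, 100 nM final; add compound titration; add ATPLite reagent; quantify GFP aggregates by laser scanning cytometry.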
# IMPase inh – membrane-permeable compound that blocks inositol monophosphatase. P97697. CHO-M1 cells, IP1 accumulation, HTRF TR-FRET ratio. inhibition (IP1 accumulation), % at 46.1 µM. 120,000 tested, under 10 active. AID 901; active means well fitted curve in the direction sought with a large enough effect in the signal ratio, not every such curve was filed as active; inconclusive means small, poorly fitted or top-dose-only effect, or a change in a side signal; inactive means no such curve, though single readings can be large or run the other way; the % refers to the signal ratio;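 further: cells stimulated with carbachol in lithium chloride buffer; plate controls were DMSO basal wells for no effect and reference inhibitor wells for full effect; higher means more IMPase inhibition seen as more IP1 and lower FRET ratio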
# Target sequence (P97697 whole entry, looked up): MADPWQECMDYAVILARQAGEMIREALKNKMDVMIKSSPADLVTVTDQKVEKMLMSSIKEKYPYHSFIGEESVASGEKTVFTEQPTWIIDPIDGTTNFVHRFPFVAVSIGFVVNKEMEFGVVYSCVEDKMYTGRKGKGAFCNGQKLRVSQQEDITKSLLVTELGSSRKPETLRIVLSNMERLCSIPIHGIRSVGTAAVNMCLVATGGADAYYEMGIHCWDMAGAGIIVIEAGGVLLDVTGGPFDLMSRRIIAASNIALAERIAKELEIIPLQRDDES
#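 The IP-One HTRF competitive assay in carbachol-stimulated CHO-M1 cells quantifies cellular IP1. Compounds spanned up to 46 uM final, and activity is expressed as AC50 from concentration-response fits of the ratio and donor data.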
# HPGD block – blocks human HPGD enzyme activity; P15428; purified HPGD, NADH fluorescence kinetic, PGE2 substrate; Potency, µM, without a hit: at the highest dose activity change, negative = inhibition, usual class: inhibitors; 4.3% of 150,000 active; AID 894; active means well fitted inhibition curve with a large enough effect, not every such curve was filed as active; inconclusive means small, poorly fitted or top-dose-only effect, or another doubt; inactive means no such curve, though single readings can be large or run the other way; further: potency means the concentration at half of the fitted maximal effect; on the % scale 0 is the no-effect control and ±100 the full control effect
#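 NADH formation kinetics: reaction with 30 uM PGE2 and 1 mM NAD+ (final), 20 nM enzyme, Tris-HCl pH 8 with Tween 20, after 15 min compound preincubation at room temperature. Fluorescence change, last versus first of five reads.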
# HTT cytoprotect – cytoprotection in Huntington HTT-Q103 PC12 cell model; PC12 HTT-Q103 induced, cytoprotection, ATP luminescence, 40 h; Potency, µM (doses to about 56.4 µM), without a hit: cytoprotection (ATP increase), hits mostly activators; 0.14% of 230,000 active; AID 1471; further: potency means the concentration at half of the fitted maximal effect; % of control where 0% means no effect; nearly all actives have a fitted effect of over 45% in size
#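 Compounds added alongside 100 nM tebufenozide, which induces toxic Q103 huntingtin exon 1-GFP in stable PC12 cells; surviving cells quantified by luminescent ATP measurement. Medium: phenol red-free DMEM, 5% equine and 5% calf serum.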
# * marks the source's active call; other numbers are inactive results; ? = inconclusive; nt = no result given; [ ] = dose if it differs, or a comment. Rows were chosen to be rich in hits. Some 9.4% of all compounds tested hit in one or more screens of this group. Unless noted, the call rests on the fitted dose curve; in most records, active means well fitted curve in the direction sought with a large enough effect; inconclusive means small, poorly fitted or top-dose-only effect, or another doubt; inactive means no such curve, though single readings can be large; an effect the other way counts as inactive or inconclusive.
SMILES,IMPase Li inh,ALDH1A1 block,HttQ103 aggreg,IMPase inh,HPGD block,HTT cytoprotect
Cc1ccccc1OCCn1c(=N)n(C(C)C)c2ccccc21,nt,nt,nt,8,nt,nt
CC(C)(C)c1ccc([C@@H](O)CCCN2CCC(C(O)(c3ccccc3)c3ccccc3)CC2)cc1,5%,-9%[20.9 µM],nt,-2[20.6 µM],-7%,?
Clc1nc(-c2cccnc2)nc2scc(-c3ccccc3)c12,8%,?,-21%,nt,20µM*,-20%[10 µM]
COc1cc(C2c3c(oc4ccc(C)cc4c3=O)C(=O)N2Cc2ccccc2)ccc1O (configuration not stated),nt,nt,nt,-2,nt,nt
O=C(CSc1nnnn1C1CCCC1)N1CCCc2ccccc21,29%[38.3 µM],10µM*,-20%,?,-13%,19%
Cc1ccc(C)c(N(C(=O)Cc2cccs2)C(C(=O)NC2CCCC2)c2ccc(C)o2)c1 (configuration not stated),35%[38.3 µM],-1%,12%,16[1.84 µM],-4%,36%[10 µM]
Cc1ccc(Sc2c(C=O)c3ccccc3n2C)cc1,?,-11%,10µM*,?,-15%,-3%[10 µM]
O=C(Oc1ccc(C(=S)N2CCC(O)CC2)cc1)c1ccc(Cl)cc1,-6%,-5%,20%,nt,nt,17%
Cc1cc(NS(=O)(=O)c2ccc(NC(=O)/C=C/c3ccc(C)o3)cc2)nc(C)n1,nt,3.5µM*,-4%,nt,nt,-2%
Cc1cccc(CCNC(=O)C2CCC(CNc3c(N4CCCC4)c(=O)c3=O)CC2)c1 (configuration not stated),2%[38.3 µM],?,-7%,-2,13µM*,-1%
CCC(=C(CC)c1ccc(O)cc1)c1ccc(O)cc1,11%,5%[20.9 µM],nt,2[20.6 µM],-3%,9%[40.3 µM]
COc1cccc(NS(=O)(=O)c2ccc3c(c2)C2C=CCC2C(c2ccc(C(=O)O)cc2)N3)c1 (configuration not stated),0%,20µM*,9%,nt,-28%,nt
CC(=O)c1cc(F)ccc1OCC(=O)N1CCN(c2ccc(F)cc2)CC1,-2%,25µM*,?,nt,nt,-13%
CCCCNC(=O)CS(=O)Cc1nc(-c2cccs2)oc1C (configuration not stated),-6%[38.3 µM],-13%,0%,3,-12%,-6%
CCN(C(=O)c1ccc2c(Cl)c3c(nc2c1)CCC3)c1ccc(C)c(C)c1,18%,14µM*,-22%,nt,?,nt
N[C@@H](C(=O)O)[C@@H](CC(=O)O)c1ccc(Cl)cc1,-7%,5%,nt,nt,nt,-26%
CCOC(=O)N=Nc1c(O)n(Cc2ccccc2)c2ccccc12,17%,8.9µM*,15%,nt,nt,-11%
COc1ccccc1CCn1c(=O)c(-c2ccccc2)nc2cncnc21,4%,-9%,nt,nt,-3%,12%
COc1ccc(N=c2cc(-c3ccc(OC)cc3)oc3ccccc23)cc1,14%,6%,-24%,6,-16%,-1%[10 µM]
COc1ccccc1CNC(=O)c1ccc(-c2ccccc2Cl)o1,19%,14µM*,?,nt,-40%,nt
O=C(Nc1ccc(Cl)cc1)Nc1cc([N+](=O)[O-])ccc1F,8%,3%,20µM*,nt,-1%,-4%[10 µM]
CCCCCc1ccc(OCCC[n+]2ccccc2)c(CCCCC)c1,nt,nt,3.2µM*,nt,nt,-96%[10 µM]
CC(CCN)(CCN)[N+](=O)[O-],5%,-9%[13.5 µM],nt,nt,-14%,-2%[10 µM]
CC1(C)CC(=O)C/C(=N\NC(=S)NCc2ccccc2)C1,5%,?,27%,nt,nt,2%[10 µM]
CC1(C)[C@@H]2CC[C@]1(C)[C@@H](OC(=O)CSC#N)C2,-1%,1.8µM*,11%,nt,-11%,13%[10 µM]
SMILES,IMPase Li inh,ALDH1A1 block,HttQ103 aggreg,IMPase inh,HPGD block,HTT cytoprotect
COc1ccc(C)cc1NC(=O)CN1CCN(S(=O)(=O)c2ccc(C(C)C)cc2)CC1,4%[38.3 µM],5µM*,3%,7,-13%,5%[10 µM]
COc1ccc(NC(=O)CSc2ncccc2C(=O)OC(C)C)cc1OC,29%[38.3 µM],0.079µM*,?,9,-14%,24%[10 µM]
Cc1nnc(SCc2c(Cl)cccc2[N+](=O)[O-])s1,9%,-3%,7%,nt,nt,nt
CCC(=C(c1ccc(OC)cc1)c1ccc(OC)cc1)c1cn(CC(O)CN2CCN(C)CC2)c2ccccc12 (configuration not stated),49%[38.3 µM],-14%,16µM*,8,-12%,-99%
COc1ccc(O[C@H]2C=C[C@@H](c3ccccc3)O[C@H]2COC(=O)CC/C(C)=N\O[C@@H](C)CN2CCCc3nc(C)c(C)cc32)cc1,nt,-10%[13.5 µM],nt,nt,nt,-11%[10 µM]
Cc1cc(O)cc2c1O[C@](C)(CCC[C@H](C)CCC[C@H](C)CCCC(C)C)CC2,nt,nt,6%,nt,nt,-69%
Cc1ccccc1C(=O)NC(=S)Nc1ccc(S(=O)(=O)N(C)c2ccccc2)cc1,37%[38.3 µM],18µM*,?,7,-8%,-17%
Cn1cc(S(=O)(=O)N2CCN(C(=O)c3ccco3)CC2)c(=O)n(C)c1=O,0%[38.3 µM],1%,-11%,-4,-12%,-15%
CS(=O)(=O)Nc1ccc(C(=O)NCCSCc2ccccc2)cc1,0%,11µM*,-14%[9.22 µM],nt,nt,-16%[10 µM]
Cc1ccc(S(=O)(=O)NCC(C)NS(=O)(=O)c2ccc(C)cc2)cc1 (configuration not stated),-2%[38.3 µM],0.4µM*,-1%,10,-6%,10%
Cc1cc(C(=O)CSC(C)c2nc3ccccc3c(=O)[nH]2)c(C)n1C (configuration not stated),-6%[38.3 µM],15%,0%,2,-15%,7%
CC(=O)Oc1cccc(N2C(=O)C3C4C=CC(C4=C(C)C)C3C2=O)c1 (configuration not stated),11%[38.3 µM],7.1µM*,?,-1,-11%,-1%
Cc1ccc(Nc2nc3c(s2)CCC3)c(C)c1,-4%,?,13%,-3[0.369 µM],-12%,12%[10 µM]
O=C1c2ccccc2C(=O)N1CCCSc1nc2ccccc2o1,-1%[38.3 µM],?,6%,9,20µM*,3%[10 µM]
COc1cc(/C=C2\SC(c3ccc(C)cc3)=NC2=O)cc(OC)c1O,49%,?,21%,45,22µM*,9%[10 µM]
CCOC(=O)c1c(NC(=O)Cc2cccs2)sc2c1CCCC2,nt,-6%,-11%,18,nt,-35%
O=C(CCc1nc(-c2ccccc2F)no1)NC1CCCCCC1,25%[38.3 µM],-11%,-29%,-6,28µM*,-11%
O=C(N/N=C1/C[C@@H](O)[C@@H](O)[C@@H]2[C@H]3C(=O)N(c4ccc(F)cc4F)C(=O)[C@@H]3CC[C@H]12)OCc1ccccc1,nt,?,nt,nt,nt,-14%[10 µM]
Cc1ccc(C(=O)Nc2cc(-c3nc4ncccc4o3)ccc2C)c(C)c1,nt,nt,nt,1,nt,nt
